From PubChem BioAssay (NCI)
This is part of a sample that, as a whole, favours compounds with a hit. Of some 79,000 tested, about 15% had one in any assay. Active and inactive are the calls of the source. Rule as the data show it: active = growth inhibition above about 70%; inactive = the rest.

How the values were obtained:
[1] = NCI Yeast Anticancer Drug Screen. Data for the rad52 strain (AID 147);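 also: 0% = growth of vehicle-treated control cultures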; settings: S. cerevisiae rad52 mutant growth inhibition, hits give high values
How it was run: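 Yeast strain carrying a DNA damage repair alteration was exposed to test compounds. Growth inhibition was measured relative to vehicle-treated controls.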

[2] = NCI Yeast Anticancer Drug Screen. Data for the wt1 strain (AID 149);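 also: 0% = growth of vehicle-treated wt1 cultures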; settings: S. cerevisiae wt1 strain (SPY 50644) growth inhibition, hits give high values
How it was run: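 wt1 strain grown with compound or vehicle; inhibition taken from the growth difference.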

[3] = NCI Yeast Anticancer Drug Screen. Data for the rad50EPP+ strain (AID 151);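 also: 0% = growth of vehicle-treated control cultures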; settings: S. cerevisiae rad50 mutant strain, hits give high values
How it was run: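 Yeast strain carrying rad50 alteration (rad50EPP+) exposed to compounds; growth inhibition measured relative to vehicle-treated controls.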

[4] = NCI Yeast Anticancer Drug Screen. Data for the mgt1 strain (AID 153); settings: S. cerevisiae mgt1 mutant growth inhibition, hits give high values
How it was run: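 Yeast mgt1 strain (DNA repair/cell-cycle alteration panel) exposed to compounds; growth inhibition measured relative to vehicle-treated controls.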

[5] = NCI Yeast Anticancer Drug Screen. Data for the rad50 strain (AID 155);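 also: 0% = growth of vehicle-only cultures of the same strain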; settings: S. cerevisiae rad50 strain growth inhibition, hits give high values
How it was run: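 DNA repair mutant yeast, compound exposure, growth read-out; inhibition is taken relative to vehicle.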

[6] = NCI Yeast Anticancer Drug Screen. Data for the mec2-1 strain (AID 157); settings: S. cerevisiae mec2-1 strain, hits give high values
How it was run: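 mec2-1 yeast strain, carrying an alteration in DNA damage repair or cell cycle control, was exposed to compounds; growth inhibition was measured relative to vehicle-treated controls.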

[7] = NCI Yeast Anticancer Drug Screen. Data for the rad14 strain (AID 159);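 also: 0% = growth of vehicle-treated control cultures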; settings: S. cerevisiae rad14 strain growth inhibition, hits give high values
How it was run: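 DNA repair-defective yeast, compound-exposed; % growth inhibition derived by comparison with vehicle-treated controls.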

[8] = NCI Yeast Anticancer Drug Screen. Data for the sgs1 mgt1 strain (AID 161);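 also: 0% = growth of cultures given vehicle only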; settings: S. cerevisiae sgs1 mgt1 strain, hits give high values
How it was run: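 Percent growth inhibition was derived by comparing compound-exposed mutant yeast with vehicle-exposed cultures. The strain carries alterations in DNA damage repair.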

[9] = NCI Yeast Anticancer Drug Screen. Data for the CLN2oe strain (AID 163);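 also: 0% = growth of vehicle-only control cultures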; settings: S. cerevisiae CLN2oe strain, hits give high values
How it was run: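 Yeast cells carrying a defined cell-cycle control alteration were exposed to test compounds. Growth inhibition was scored against vehicle-treated control cultures.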

[10] = NCI Yeast Anticancer Drug Screen. Data for the cln2 rad14 strain (AID 165);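 also: 0% = growth equal to vehicle treated cultures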; settings: S. cerevisiae cln2 rad14 strain, hits give high values
How it was run: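 Yeast carrying cln2 and rad14 alterations (cell cycle control and DNA damage repair) were exposed to compounds. Growth inhibition was measured against vehicle-treated controls.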

[11] = NCI Yeast Anticancer Drug Screen. Data for the bub3 strain (AID 167); settings: S. cerevisiae bub3 mutant strain, hits give high values
How it was run: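 In this screen, a yeast mutant lacking normal mitotic checkpoint function is challenged with compound. Relative growth versus vehicle gives the inhibition value.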

[12] = NCI Yeast Anticancer Drug Screen. Data for the wt2 strain (AID 169);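 also: 0% = growth of vehicle-treated yeast cultures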; settings: S. cerevisiae wt2 strain growth inhibition, hits give high values
How it was run: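 Yeast cells were exposed to test compounds, and growth inhibition was measured relative to vehicle-treated controls.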

[13] = NCI Yeast Anticancer Drug Screen. Data for the mlh1 strain (AID 171);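 also: 0% = growth of vehicle-treated control cultures of the same strain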; settings: S. cerevisiae mlh1 strain growth inhibition, hits give high values
How it was run: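 Yeast carrying a defined genetic alteration in DNA damage repair or cell cycle control were exposed to test compounds. Growth inhibition was measured relative to vehicle-treated controls.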

[14] = NCI Yeast Anticancer Drug Screen. Data for the sgs1 strain (AID 173);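 also: 0% = growth of vehicle-only control cultures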; settings: S. cerevisiae sgs1 mutant, hits give high values
How it was run: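 Yeast mutant strains carrying defined defects in DNA damage repair or cell cycle control were exposed to test compounds. Growth inhibition was scored against vehicle-treated controls.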

[15] = NCI Yeast Anticancer Drug Screen. Data for the mlh1 rad18 strain (AID 175); settings: S. cerevisiae mlh1 rad18 strain growth inhibition, hits give high values
How it was run: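 Growth inhibition of the yeast strain was measured after compound exposure and expressed relative to vehicle-treated controls. The strain carries defined defects in DNA damage repair.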

[16] = NCI Yeast Anticancer Drug Screen. Data for the rad18 strain (AID 177); settings: S. cerevisiae rad18 mutant growth inhibition, hits give high values
How it was run: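 Yeast carrying a defined DNA damage repair alteration were exposed to compounds. Growth inhibition was expressed relative to vehicle-treated controls.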

[17] = at 5.0 µM (retest, dose inferred, filed as 0.5)
[18] = at 50.0 µM (retest, dose inferred, filed as 5.0)

Measured: growth inhibition

O=C(NC(N1CCN(c2cc3c(cc2F)c(=O)c(C(=O)O)cn3C2CC2)CC1)(C(F)(F)F)C(F)(F)F)c1ccccc1
active: [1]; at 33.0 µM 90% | [1]; at 100.0 µM 90% | [5]; at 33.0 µM 88% | [5]; [18] 96% | [5]; at 100.0 µM 91% | [15]; [18] 80%
inactive: [1]; at 1.2 µM -2% | [1]; at 3.7 µM 1% | [1]; at 11.0 µM 17% | [2]; at 1.2 µM -2% | [2]; at 3.7 µM -3% | [2]; at 11.0 µM -1% | [2]; at 33.0 µM 8% | [2]; at 100.0 µM 40% | [3]; at 1.2 µM -2% | [3]; at 3.7 µM -1% | [3]; at 11.0 µM 4% | [3]; at 33.0 µM 27% | [3]; at 100.0 µM 40% | [4]; at 1.2 µM -1% | [4]; at 3.7 µM -2% | [4]; at 11.0 µM -2% | [4]; at 33.0 µM 6% | [4]; at 100.0 µM 42% | [5]; at 1.2 µM -1% | [5]; at 3.7 µM 5% | [5]; [17] -1% | [5]; at 11.0 µM 19% | [5]; at 50.0 µM 46.8% | [6]; at 1.2 µM -2% | [6]; at 3.7 µM -3% | [6]; [17] 3% | [6]; at 11.0 µM 0% | [6]; at 33.0 µM 35% | [6]; [18] 35% | [6]; at 50.0 µM -19.2% | [6]; at 100.0 µM 67% | [7]; at 1.2 µM -2% | [7]; at 3.7 µM -1% | [7]; at 11.0 µM 2% | [7]; at 33.0 µM 19% | [7]; at 100.0 µM 44% | [8]; [17] 4% | [8]; [18] 25% | [8]; at 50.0 µM 11.2% | [9]; at 1.2 µM 2% | [9]; at 3.7 µM 0% | [9]; at 11.0 µM 1% | [9]; at 33.0 µM 15% | [9]; at 100.0 µM 58% | [10]; [17] -3% | [10]; [18] 20% | [10]; at 50.0 µM 33.9% | [11]; at 1.2 µM 0% | [11]; at 3.7 µM -1% | [11]; [17] -7% | [11]; at 11.0 µM 1% | [11]; at 33.0 µM 2% | [11]; [18] 6% | [11]; at 50.0 µM -13.9% | [11]; at 100.0 µM 48% | [12]; at 1.2 µM -2% | [12]; at 3.7 µM -2% | [12]; at 11.0 µM -1% | [12]; at 33.0 µM 9% | [12]; at 100.0 µM 34% | [13]; at 1.2 µM -4% | [13]; at 3.7 µM -2% | [13]; at 11.0 µM 0% | [13]; at 33.0 µM 11% | [13]; at 100.0 µM 39% | [14]; at 1.2 µM -3% | [14]; at 3.7 µM -2% | [14]; at 11.0 µM 1% | [14]; at 33.0 µM 29% | [14]; at 100.0 µM 58% | [15]; [17] -5% | [15]; at 50.0 µM -1.3% | [16]; at 1.2 µM -3% | [16]; at 3.7 µM -2% | [16]; at 11.0 µM -1% | [16]; at 33.0 µM 20% | [16]; at 100.0 µM 52%
